# Experimental data published in the supplement of paper PMC4466140.
# B1: unnamed (peptide)
# chain: RNNRPVPPPPPMRTT
# B2: unnamed (peptide)
# chain: LKHGWKPLRPIKLIS
# How the values were obtained:
# Test in all cases: SPOT peptide array binding signal intensity (averaged, normalized) (arbitrary units (background-subtracted, floor 0; scale differs between SH3 domains)); higher = stronger binding of the SH3 domain to the peptide
# AgAbp1 = target: AgAbp1
# Procedure, shortened: (§1)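 The binding signal is the normalized, background-subtracted spot intensity averaged over replicates; its arbitrary units differ between domains. It was obtained by incubating 10 μg/ml GST-fused SH3 domains from four yeast species overnight at 4°C in TBS-based blocking buffer on cellulose membranes with synthetic 15-mer peptides, cysteines replaced by serines, then detecting with anti-GST antibody, HRP anti-mouse secondary and luminol.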
# AgBbc1 = target: AgBbc1
# Procedure, shortened: as §1
# AgBem1-D1 = target: AgBem1-D1
# Procedure, shortened: as §1
# AgBzz1-D1 = target: AgBzz1-D1
# Procedure, shortened: as §1
# AgBzz1-D2 = target: AgBzz1-D2
# Procedure, shortened: as §1
# AgCyk3 = target: AgCyk3
# Procedure, shortened: as §1
# AgFus1 = target: AgFus1
# Procedure, shortened: as §1
# AgHof1 = target: AgHof1
# Procedure, shortened: as §1
# AgHse1 = target: AgHse1
# Procedure, shortened: as §1
# AgLsb1 = target: AgLsb1
# Procedure, shortened: as §1
# AgLsb4 = target: AgLsb4
# Procedure, shortened: as §1
# AgMyo5 = target: AgMyo5
# Procedure, shortened: as §1
# AgNbp2 = target: AgNbp2
# Procedure, shortened: as §1
# AgRvs167 = target: AgRvs167
# Procedure, shortened: as §1
# AgSho1 = target: AgSho1
# Procedure, shortened: as §1
# AgSla1-D1-D2 = target: AgSla1-D1-D2
# Procedure, shortened: as §1
# AgSla1-D3 = target: AgSla1-D3
# Procedure, shortened: as §1
# CaAbp1-D1 = target: CaAbp1-D1
# Procedure, shortened: as §1
# CaAbp1-D2 = target: CaAbp1-D2
# Procedure, shortened: as §1
# CaBbc1 = target: CaBbc1
# Procedure, shortened: as §1
# CaBem1-D1 = target: CaBem1-D1
# Procedure, shortened: as §1
# CaBzz1-D1 = target: CaBzz1-D1
# Procedure, shortened: as §1
# CaBzz1-D2 = target: CaBzz1-D2
# Procedure, shortened: as §1
# CaCyk3 = target: CaCyk3
# Procedure, shortened: as §1
# CaFus1 = target: CaFus1
# Procedure, shortened: as §1
# CaHof1 = target: CaHof1
# Procedure, shortened: as §1
# CaHse1 = target: CaHse1
# Procedure, shortened: as §1
# CaLsb1 = target: CaLsb1
# Procedure, shortened: as §1
# CaLsb4 = target: CaLsb4
# Procedure, shortened: as §1
# CaMyo5 = target: CaMyo5
# Procedure, shortened: as §1
# CaNbp2 = target: CaNbp2
# Procedure, shortened: as §1
# CaRvs167 = target: CaRvs167
# Procedure, shortened: as §1
# CaRvs167-3 = target: CaRvs167-3
# Procedure, shortened: as §1
# CaSho1 = target: CaSho1
# Procedure, shortened: as §1
# CaSla1-D1-D2 = target: CaSla1-D1-D2
# Procedure, shortened: as §1
# CaSla1-D3 = target: CaSla1-D3
# Procedure, shortened: as §1
# ScAbp1 = target: ScAbp1
# Procedure, shortened: as §1
# ScBbc1 = target: ScBbc1
# Procedure, shortened: as §1
# ScBem1-D1 = target: ScBem1-D1
# Procedure, shortened: as §1
# ScBzz1-D1 = target: ScBzz1-D1
# Procedure, shortened: as §1
# ScBzz1-D2 = target: ScBzz1-D2
# Procedure, shortened: as §1
# ScCyk3 = target: ScCyk3
# Procedure, shortened: as §1
# ScFus1 = target: ScFus1
# Procedure, shortened: as §1
# ScHof1 = target: ScHof1
# Procedure, shortened: as §1
# ScHse1 = target: ScHse1
# Procedure, shortened: as §1
# ScLsb1 = target: ScLsb1
# Procedure, shortened: as §1
# ScLsb2 = target: ScLsb2
# Procedure, shortened: as §1
# ScLsb3 = target: ScLsb3
# Procedure, shortened: as §1
# ScLsb4 = target: ScLsb4
# Procedure, shortened: as §1
# ScMyo3 = target: ScMyo3
# Procedure, shortened: as §1
# ScMyo5 = target: ScMyo5
# Procedure, shortened: as §1
# ScNbp2 = target: ScNbp2
# Procedure, shortened: as §1
# ScPex13 = target: ScPex13
# Procedure, shortened: as §1
# ScRvs167 = target: ScRvs167
# Procedure, shortened: as §1
# ScSho1 = target: ScSho1
# Procedure, shortened: as §1
# ScSla1-D1-D2 = target: ScSla1-D1-D2
# Procedure, shortened: as §1
# ScSla1-D3 = target: ScSla1-D3
# Procedure, shortened: as §1
# SpAbp1-D1 = target: SpAbp1-D1
# Procedure, shortened: as §1
# SpBbc1 = target: SpBbc1
# Procedure, shortened: as §1
# SpBzz1-D1 = target: SpBzz1-D1
# Procedure, shortened: as §1
# SpBzz1-D2 = target: SpBzz1-D2
# Procedure, shortened: as §1
# SpCyk3 = target: SpCyk3
# Procedure, shortened: as §1
# SpHof1 = target: SpHof1
# Procedure, shortened: as §1
# SpHof1-2 = target: SpHof1-2
# Procedure, shortened: as §1
# SpHof1-3 = target: SpHof1-3
# Procedure, shortened: as §1
# SpHse1 = target: SpHse1
# Procedure, shortened: as §1
# SpLsb1 = target: SpLsb1
# Procedure, shortened: as §1
# SpLsb4 = target: SpLsb4
# Procedure, shortened: as §1
# SpMyo1 = target: SpMyo1
# Procedure, shortened: as §1
# SpNbp2 = target: SpNbp2
# Procedure, shortened: as §1
# SpPex13 = target: SpPex13
# Procedure, shortened: as §1
# SpRvs167 = target: SpRvs167
# Procedure, shortened: as §1
# SpSla1-D1-D2 = target: SpSla1-D1-D2
# Procedure, shortened: as §1
# SpSla1-D3 = target: SpSla1-D3
# Procedure, shortened: as §1
binder,measurement,setting,value
B1,SPOT peptide array binding signal intensity,AgAbp1,9
same,SPOT peptide array binding signal intensity,AgBbc1,519
same,SPOT peptide array binding signal intensity,AgBem1-D1,129
same,SPOT peptide array binding signal intensity,AgBzz1-D1,232
same,SPOT peptide array binding signal intensity,AgBzz1-D2,117
same,SPOT peptide array binding signal intensity,AgCyk3,15
same,SPOT peptide array binding signal intensity,AgFus1,11
same,SPOT peptide array binding signal intensity,AgHof1,95.5
same,SPOT peptide array binding signal intensity,AgHse1,23
same,SPOT peptide array binding signal intensity,AgLsb1,27
same,SPOT peptide array binding signal intensity,AgLsb4,131
same,SPOT peptide array binding signal intensity,AgMyo5,72.2
same,SPOT peptide array binding signal intensity,AgNbp2,59.5
same,SPOT peptide array binding signal intensity,AgRvs167,76.8
same,SPOT peptide array binding signal intensity,AgSho1,5
same,SPOT peptide array binding signal intensity,AgSla1-D1-D2,6
same,SPOT peptide array binding signal intensity,AgSla1-D3,21.5
same,SPOT peptide array binding signal intensity,CaAbp1-D1,53.5
same,SPOT peptide array binding signal intensity,CaAbp1-D2,11
same,SPOT peptide array binding signal intensity,CaBbc1,724
same,SPOT peptide array binding signal intensity,CaBem1-D1,108
same,SPOT peptide array binding signal intensity,CaBzz1-D1,5240
same,SPOT peptide array binding signal intensity,CaBzz1-D2,1310
same,SPOT peptide array binding signal intensity,CaCyk3,247
same,SPOT peptide array binding signal intensity,CaFus1,69
same,SPOT peptide array binding signal intensity,CaHof1,9.5
same,SPOT peptide array binding signal intensity,CaHse1,3
same,SPOT peptide array binding signal intensity,CaLsb1,2
same,SPOT peptide array binding signal intensity,CaLsb4,541
same,SPOT peptide array binding signal intensity,CaMyo5,34
B2,SPOT peptide array binding signal intensity,AgAbp1,1400
same,SPOT peptide array binding signal intensity,AgBbc1,72.8
same,SPOT peptide array binding signal intensity,AgBem1-D1,12
same,SPOT peptide array binding signal intensity,AgBzz1-D1,31
same,SPOT peptide array binding signal intensity,AgBzz1-D2,≤ 0
same,SPOT peptide array binding signal intensity,AgCyk3,≤ 0
same,SPOT peptide array binding signal intensity,AgFus1,141
same,SPOT peptide array binding signal intensity,AgHof1,21.5
same,SPOT peptide array binding signal intensity,AgHse1,252
same,SPOT peptide array binding signal intensity,AgLsb1,≤ 0
same,SPOT peptide array binding signal intensity,AgLsb4,≤ 0
same,SPOT peptide array binding signal intensity,AgMyo5,≤ 0
same,SPOT peptide array binding signal intensity,AgNbp2,41
same,SPOT peptide array binding signal intensity,AgRvs167,5.33
same,SPOT peptide array binding signal intensity,AgSho1,32
same,SPOT peptide array binding signal intensity,AgSla1-D1-D2,206
same,SPOT peptide array binding signal intensity,AgSla1-D3,3.5
same,SPOT peptide array binding signal intensity,CaAbp1-D1,398
same,SPOT peptide array binding signal intensity,CaAbp1-D2,1860
same,SPOT peptide array binding signal intensity,CaBbc1,364
same,SPOT peptide array binding signal intensity,CaBem1-D1,23
same,SPOT peptide array binding signal intensity,CaBzz1-D1,≤ 0
same,SPOT peptide array binding signal intensity,CaBzz1-D2,46.5
same,SPOT peptide array binding signal intensity,CaCyk3,7
same,SPOT peptide array binding signal intensity,CaFus1,850
same,SPOT peptide array binding signal intensity,CaHof1,≤ 0
same,SPOT peptide array binding signal intensity,CaHse1,193
same,SPOT peptide array binding signal intensity,CaLsb1,≤ 0
same,SPOT peptide array binding signal intensity,CaLsb4,176
same,SPOT peptide array binding signal intensity,CaMyo5,≤ 0
same,SPOT peptide array binding signal intensity,CaNbp2,252
same,SPOT peptide array binding signal intensity,CaRvs167,14.8
same,SPOT peptide array binding signal intensity,CaRvs167-3,24.8
same,SPOT peptide array binding signal intensity,CaSho1,201
same,SPOT peptide array binding signal intensity,CaSla1-D1-D2,27.5
same,SPOT peptide array binding signal intensity,CaSla1-D3,10
same,SPOT peptide array binding signal intensity,ScAbp1,296
same,SPOT peptide array binding signal intensity,ScBbc1,9.75
same,SPOT peptide array binding signal intensity,ScBem1-D1,9
same,SPOT peptide array binding signal intensity,ScBzz1-D1,6.5
same,SPOT peptide array binding signal intensity,ScBzz1-D2,20
same,SPOT peptide array binding signal intensity,ScCyk3,10
same,SPOT peptide array binding signal intensity,ScFus1,50
same,SPOT peptide array binding signal intensity,ScHof1,≤ 0
same,SPOT peptide array binding signal intensity,ScHse1,478
same,SPOT peptide array binding signal intensity,ScLsb1,16.5
same,SPOT peptide array binding signal intensity,ScLsb2,≤ 0
same,SPOT peptide array binding signal intensity,ScLsb3,527
same,SPOT peptide array binding signal intensity,ScLsb4,4
same,SPOT peptide array binding signal intensity,ScMyo3,≤ 0
same,SPOT peptide array binding signal intensity,ScMyo5,≤ 0
same,SPOT peptide array binding signal intensity,ScNbp2,550
same,SPOT peptide array binding signal intensity,ScPex13,37.5
same,SPOT peptide array binding signal intensity,ScRvs167,≤ 0
same,SPOT peptide array binding signal intensity,ScSho1,1040
same,SPOT peptide array binding signal intensity,ScSla1-D1-D2,50
same,SPOT peptide array binding signal intensity,ScSla1-D3,6.5
same,SPOT peptide array binding signal intensity,SpAbp1-D1,166
same,SPOT peptide array binding signal intensity,SpBbc1,0.75
same,SPOT peptide array binding signal intensity,SpBzz1-D1,362
same,SPOT peptide array binding signal intensity,SpBzz1-D2,0.5
same,SPOT peptide array binding signal intensity,SpCyk3,≤ 0
same,SPOT peptide array binding signal intensity,SpHof1,93
same,SPOT peptide array binding signal intensity,SpHof1-2,18.8
same,SPOT peptide array binding signal intensity,SpHof1-3,445
same,SPOT peptide array binding signal intensity,SpHse1,294
same,SPOT peptide array binding signal intensity,SpLsb1,≤ 0
same,SPOT peptide array binding signal intensity,SpLsb4,161
same,SPOT peptide array binding signal intensity,SpMyo1,≤ 0
same,SPOT peptide array binding signal intensity,SpNbp2,246
same,SPOT peptide array binding signal intensity,SpPex13,8
same,SPOT peptide array binding signal intensity,SpRvs167,7.5
same,SPOT peptide array binding signal intensity,SpSla1-D1-D2,≤ 0
same,SPOT peptide array binding signal intensity,SpSla1-D3,≤ 0
